# This is a sample that favours compounds with a hit; in the whole collection about 14% have one here.
# Giardia FBPA inh: Giardia lamblia aldolase inhibition | purified Giardia FBPA | actives 0.71% (n = 290,000) | Potency, µM (top dose mostly 59.6 µM), inactives show top-dose activity, negative = inhibition, hits mostly inhibitors; note: potency is the fitted concentration of half-maximal effect; nearly all actives have a fitted effect of over 55% in size
# Target sequence (A8B2U2 whole entry, looked up): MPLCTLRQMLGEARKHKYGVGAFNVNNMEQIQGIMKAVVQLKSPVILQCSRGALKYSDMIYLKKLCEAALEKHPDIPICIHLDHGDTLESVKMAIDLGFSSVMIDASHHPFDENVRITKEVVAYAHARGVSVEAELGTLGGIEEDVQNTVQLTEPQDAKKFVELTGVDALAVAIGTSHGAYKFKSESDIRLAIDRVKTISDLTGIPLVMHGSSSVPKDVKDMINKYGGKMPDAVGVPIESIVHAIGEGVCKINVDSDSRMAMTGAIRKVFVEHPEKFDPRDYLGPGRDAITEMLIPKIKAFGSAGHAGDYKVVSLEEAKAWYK
#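 40 nM FBPA preincubated 10 min at RT with compound (up to 57.5 uM final), then substrate plus GAPDH/TPI/NAD/arsenate coupling and diaphorase/resazurin added. Fluorescence read after 20 min at RT, 525/598 nm.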
# Pf growth 48h: P. falciparum growth inhibition at 48 hours (one generation); P. falciparum luciferase growth in erythrocytes, 48 h; Potency, µM (highest dose often 28.7 µM), for the others: at the top dose activity change, negative = inhibition, most hits filed as inhibitors; actives 5.9% (n = 310,000); AID 504832; note: potency is the fitted concentration of half-maximal effect
#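 Firefly luciferase activity from engineered P. falciparum reports growth; inhibitors lower the luminescent signal. Cultures contained 2% hematocrit erythrocytes at 0.1% final parasitemia.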
# Pf growth 96h: P. falciparum growth inhibition at 96 hour, primary screen for plastid delayed-death inhibitors | actives 6.9% (n = 320,000) | Potency, µM (top dose mostly 28.7 µM), for the others: at the top dose activity change, negative = inhibition, most hits filed as inhibitors | P. falciparum luciferase reporter growth, 96 h; note: potency is the fitted concentration of half-maximal effect
#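 Luminescence readout: decreased luciferase signal marks inhibited growth of reporter-expressing P. falciparum in infected red cells (2% hematocrit, 0.05% parasitemia final), exposed to compound two generations (96 h, 37 C, 5% CO2).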
# HCMV inh: blocks human cytomegalovirus replication | actives 4.5% (n = 410,000) | HFF cells, HCMV-luciferase reporter, 72 h; stronger effect = lower value | activity change, negative = inhibition, % at 57.5 µM | AID 1259415; in the data active = activity change below about -60%; inconclusive = no clear call, values can overlap the other calls; inactive = above about -39%
#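 After 16 h attachment at 37C, HFF cells received test compound and HCMV-luciferase (1 PFU/cell); reporter luminescence read 72 h later, data normalized against buffer-only and known inhibitor Salinomycin.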
# Sm TGR inh: blocks Schistosoma mansoni thioredoxin glutathione reductase. Q962Y6. purified TGR, DTNB reduction, TNB absorbance 405 nm. Potency, µM (highest dose often 114 µM), for inactives: at the highest dose activity change, negative = inhibition, actives largely listed as inhibitors. actives 3% (n = 360,000). AID 485364; note: potency is the fitted concentration of half-maximal effect; nearly all actives have a fitted effect of over 60% in size
#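 Kinetic colorimetric format: TGR-catalysed, NADPH-driven DTNB reduction monitored via TNB absorbance. Enzyme dispensed at 20 nM; compound exposure 15 min at room temperature before reaction start.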
# * = called active by the depositor; ? = inconclusive; . = no result given; + = active, no number; [ ] = another dose, or the depositor's remark. Unless noted, calls come from the whole dose curve; as a rule, active = well fitted curve in the direction sought with a large enough effect; inconclusive = small, poorly fitted or top-dose-only effect, or another doubt; inactive = no such curve, though single readings can be large; an effect the other way counts as inactive or inconclusive. % is set by controls: 0 for no effect and ±100 for the full control effect.
SMILES,Giardia FBPA inh,Pf growth 48h,Pf growth 96h,HCMV inh,Sm TGR inh
CC(C)c1nc2cc(C(=O)N3CCN(c4cnccn4)CC3)ccc2o1,.,6.3%,11.7µM*,-36.4,-6.6%
CCc1ccc(C2CC(c3ccccc3C)n3nc(N)nc3N2)cc1 (centres undefined),6.8%,12.6%,14.7µM*,-6.6,-5.7%
O=C(NCCN1CCOCC1)Nc1ccc(Cl)cc1,1.5%,30.9%,4.65µM*,60.9,5.1%
CC(C)CCNC(=O)c1c(N)n(Cc2ccc3c(c2)OCO3)c2nc3ccccc3nc12,?,.,11.7µM*,-34.5,-24.5%
COC/C=C/C1=CC2=CC(=O)C(C)(OC(=O)c3cnc4ccccc4n3)C(=O)C2=CN1CCOC (centres undefined),?,.,.,-2.9,.
O=C(Nc1ccccc1)OC1CCCCc2cccnc21 (centres undefined),-11.5%,6.9%,5.8%,3.6,3.1%
CC1C(=O)N(Cc2ccc(F)cc2)c2ccccc2N1C(=O)c1c(F)cccc1F (centres undefined),-10.4%,?,11.7µM*,-72.9*,-5.5%
CS(=O)(=O)Nc1ccccc1C(=O)Nc1ccccc1Cl,4.9%,-3.5%,?,32.9,-9.5%
CN1CCC(=O)N(C(CSc2ccc(Br)cc2)Cc2ccccc2)CC1 (centres undefined),5.4%,.,.,.,.
COc1ccc(NC(=O)CN(C)C(=O)c2ccc(NS(=O)(=O)c3ccc4[nH]c(=O)[nH]c4c3)cc2)cc1,.,1.7%,?,-13.3,-1.4%
CCCNS(=O)(=O)c1cccn1-c1ncc(C(F)(F)F)cc1Cl,-0.1%,.,11.4%,7.0,-0.6%
COc1ccc(CNC(=O)c2cccc(N3CCCS3(=O)=O)c2)cc1,.,.,.,-17.6,12.5%
CCC(c1nnnn1C1CCCC1)N1CCN(c2cccc(OC)c2)CC1 (centres undefined),-24.4%,11.7µM*,27.3%,-33.9,-22.2%[57.1 µM]
O=C1Cc2cc([N+](=O)[O-])ccc2N1c1c(Cl)cccc1Cl,-7.0%,4.65µM*,15.6%,-23.4,-2.7%
CCOc1ccc(NC(=S)Nc2ccc(OC)cc2)cc1,-4.3%,-10.6%,?,-38.0,.
CC(C)Oc1ccc(S(=O)(=O)N2CCOCC2)cc1NC(=O)C1=NN(c2ccccc2)C(=O)CC1,.,3.7µM*,1.65µM*,-4.7,-1.6%
CC1CCC(C(C)C)C(OC(=O)CSc2n[nH]c(=O)[nH]c2=O)C1 (centres undefined),24.7%,-9.8%,13.1µM*,-29.6,-0.5%
COc1ccc(NC2CCCN(C(=O)C3=NN(C)C(=O)CC3)C2)cc1OC (centres undefined),?,17.3%,-24.7%,22.1,-21.4%
CC(=O)c1ccc(-c2ccc(C(=O)Nc3nc(C)c(C(C)=O)s3)o2)cc1,.,36.3%,-6.3%,?,-17.1%
CN(CC(=O)NCc1ccccn1)S(=O)(=O)c1cc(Cl)ccc1Cl,.,-3.4%,45.0%,-13.6,-11.7%
Cc1ccccc1CN1CCN(c2ncc(C(=O)NCCN(C)C)s2)C1=O,.,.,.,-18.2,.
Cc1nn(C)c(C(=O)Sc2ccccc2)c1[N+](=O)[O-],-2.3%,-2.0%,0.3%,34.3,2.51µM*
CN(C)S(=O)(=O)c1cccc(N=c2scc(-c3ccc4c(c3)NC(=O)CO4)n2CC2CCCO2)c1 (centres undefined),-12.1%,?,.,?,-7.4%
Cc1nc(-c2ccccc2)c(-c2ccncc2)o1,5.5%,.,.,.,.
COc1ccc(-c2nnc3n2N=C(c2c(OC)cccc2OC)CS3)cc1,-4.2%,.,.,.,.
SMILES,Giardia FBPA inh,Pf growth 48h,Pf growth 96h,HCMV inh,Sm TGR inh
O=C(Nc1ccccc1Br)c1ccccc1-c1ccccc1,0.5%,2.1%,7.38µM*,-35.5,-3.0%
O=C(NC(=S)Nc1ccc2c(c1)OCO2)c1ccccc1,-10.1%,74.7%,40.1%,72.3,14.1µM*
CC(=O)[C@H]1CC[C@H]2[C@@H]3C=CC4=CC(=O)CC[C@@]4(C)[C@H]3CC[C@]12C,-1.4%[21.7 µM],-12.0%[12.8 µM],-19.5%[12.8 µM],.,.
C=CCc1cc(/C=N/NC(=O)CSc2nnc(CCCc3ccc(OC)cc3)o2)cc(OC)c1O,-2.2%,.,0.0586µM*,2.7,-1.8%
CCc1ccc(NC(=S)NC2CCN(Cc3ccccc3)CC2)cc1,5.2%,0.0%,0.0%,-77.4*,-15.0%
Cc1noc(C)c1C(=O)OC(C)C(=O)c1ccc(C(C)(C)C)cc1 (centres undefined),.,.,.,26.6,.
CCC(=O)c1ccc(N2CCN(C(=O)c3cc([N+](=O)[O-])ccc3N3CCN(C)CC3)CC2)c(F)c1,1.2%,?,9.28µM*,17.5,7.6%
Cc1ccccc1-c1nc2cc(NC(=O)COc3ccc(F)cc3)ccc2o1,.,.,.,59.2,0.8%
COC(=O)C1=C(c2cccc(OCc3ccccc3)c2)C[C@@H]2CC[C@H]1N2C(=O)NCCOc1ccccc1Cl,.,13.1µM*,?,-18.4,2.2%
Cc1cc(C)c(NS(=O)(=O)c2ccc3c(c2)NC(=O)CCS3)c(C)c1,-12.2%,11.7µM*,8.28µM*,7.5,1.1%
C[C@@]12C(=O)N(c3cccc(F)c3)C(=O)N1[C@H](c1ccc(Cl)cc1)[C@@H]1C(=O)N(C3CCCCC3)C(=O)[C@@H]12,.,11.7µM*,-6.8%,-16.6,-0.7%
COC(=O)C1=C(c2ccc(Cl)c(C(F)(F)F)c2)C[C@@H]2CC[C@H]1N2C(=O)NCCOc1ccccc1,.,11.7µM*,4.65µM*,.,-13.2%
COc1ccc2[nH]c(=O)c(CN(CC3CCCO3)C(=O)Nc3ccccc3OC)cc2c1 (centres undefined),0.4%,?,.,-1.1,8.4%
CCCCc1nn2c(=O)cc(COC(=O)c3ccc(NC(=O)c4cccs4)cc3)nc2s1,.,.,.,29.8,8.1%
COc1ccccc1N=c1scc(-c2ccc3c(c2)NC(=O)CO3)n1CC1CCCO1 (centres undefined),-5.2%,?,.,?,0.7%
CCN(CC)S(=O)(=O)c1ccc(OC)c(NC(=O)c2ccc(N3CCCC3=O)cc2)c1,.,?,9.28µM*,-17.1,-2.8%
CC(O)(c1ccc(F)c(F)c1)c1nc(-c2ccoc2)cs1 (centres undefined),.,.,.,-3.0,.
COc1cc(C2Nc3cccc4cccc(c34)N2)ccc1O,?,?,?,-4.4,3.98µM*
Cc1nn(CC(=O)NCc2ccco2)c(=O)c2cc3ccccc3n12,.,.,.,-10.8,0.4%
Cc1cc(OCC(=O)Nc2cc(C(C)(C)C)on2)ccc1[N+](=O)[O-],.,14.1%,?,3.6,5.6%
